Drawing on PubChem BioAssay AID1159506 (National Center for Advancing Translational Sciences (NCATS), 2015), this text covers seed-corrected z-score for 67 sequences.

Over roughly 59,000 sequences, the read-out has its median near -0.00055; the lowest 2% begin near -2. Many of the other results were omitted from the sample, so the lowest values are more common in it than they were.

The assay in a line: Identification of proteins required for the processing of the EWS-FLI1 nascent transcript.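 Note: robust z of luciferase light less the median z of siRNAs with the same seed.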 Conditions: TC32 Ewing sarcoma NR0B1-luc vs CMV-luc (EWS-FLI1 target promoter against control promoter), 48 h; screened at 20 nM (by protocol). The procedure: Ewing sarcoma (ES) cells depend on the EWS-FLI1 fusion transcription factor for cell survival. Using an assay of EWS-FLI1 activity and genome-wide siRNA screening we have identified proteins required for the processing of the EWS-FLI1 nascent transcript. Parallel genome-wide siRNA-mediated RNAi screens were conducted in Ewing sarcoma TC32 cell lines expressing a luciferase (luc) reporter protein driven by either the promoter of the EWS-FLI1 target gene NR0B1 (TC32-NR0B1-luc) or the CMV promoter (TC32-CMV-luc). Luciferase activity was assessed 48 hours post siRNA-transfection.
Twenty microl of serum-free media containing Lipofectamine RNAiMax (0.05 microl) was added to wells containing siRNA (0.8 pmol). Lipid and siRNA were allowed to complex for 45 min at ambient temperature before addition of 600 cells in RPMI-1640, 20% FBS to yield final transfection mixtures containing 20 nM siRNA in RPMI-1640, 10% FBS. Luciferase expression was measured using OneGlo (Promega, Madison, WI). The genome-wide screening campaign was conducted using Ambion's human genome library version 4.1 (Ambion, Austin TX). This library targets approximately 21000 human genes, three siRNAs per gene. Each siRNA is arrayed in an individual well of a 384-well plate. Parallel transfections were conducted in TC32-NR0B1-luc and TC32-CMV-luc cell lines and luciferase expression (OneGlo, Promega) was assayed 48 h later on a PerkinElmer Envision 2104 Multilabel plate reader (PerkinElmer, Waltham, MA). Qiagen's AllStars Negative control was incorporated on all screening plates for normalization (16 wells per plate). Qiagen, Germantown, MDsiGL4 was incorporated as a positive transfection control (16 wells per plate) on all plates. […] The raw luciferase data for the NR0B1- and CMV-luc screens were normalized and z-score-MAD transformed using standard methods (Chung et al., 2008). The miRNA-like seed sequence of every siRNA was determined and the median z-score for all siRNA sequences with the same seed sequence was calculated. This z-score was subtracted from the z-score associated with each siRNA with that seed sequence to generate a seed-adjusted z-score value (Z) that was used when the results for the three siRNAs corresponding to each gene were compared (Marine et al., 2012)
UAAUAUUACCUUUAUGUUG against TBC1D3P2 returned a seed-corrected z-score of 2.12.

The sequence UUCUCGAUGCUUGUGGUUU against DMBX1 showed a seed-corrected z-score of -0.553.

Sequence AAGCCGAAAAUUGAUCUGC against GLDC gave a seed-corrected z-score of 0.214.

Turning to UUGUCGUUCAGCAAACUCC against ASCC2, the seed-corrected z-score was -2.07.

Consider UAUGUGCUGGUGAUCCUUC against DEAF1, for which the seed-corrected z-score is 0.839.

Consider UUGUUUUCACUUCCAAUGC against FCAMR, for which the seed-corrected z-score is -0.0643.

The sequence UCAGGUUGAUGAAAUGGGC against PRDM15 yielded a seed-corrected z-score of -0.519.

The sequence UACUGAAUCACUCCCUUGA against GALK1 came in with a seed-corrected z-score of -0.0112.

As to UAGGUCAGAAGCAACCUGC against C10orf111, the seed-corrected z-score came to 2.42.

UUAGGCUUAUUUCCCGCUC against BTN3A2: the seed-corrected z-score was -0.656.

Take UAAUUGCUGAUAUUCGAGC against EPB41L3: the seed-corrected z-score came out at -0.247.

UUCUGCUUCUGUAUUAUCC against SAP30BP registered a seed-corrected z-score of -2.11.

The sequence UAAUGCAUCUUCAAAAUUC against LOC730338 returned a seed-corrected z-score of 0.94.

Sequence AUAACGAUGCUUUAUGUGG against ABHD1 returned a seed-corrected z-score of -0.139.

UAGCAGAUAGGUCUCAAUG against MYH11 gave a seed-corrected z-score of -0.244.

Regarding UUGAGUUUGAUGCCGCUGC against MKNK2, the seed-corrected z-score was -0.331.

As to GAUGCUACGAUACCAGCCA against LYPLA2P2, the seed-corrected z-score is 1.26.

For UAAGUAGGCACAACACUCA against DEXI, the seed-corrected z-score was 0.701.

Turning to UUCGAUAGAAUUUGAAAGC against SUGP2, the seed-corrected z-score was -2.02.

ACUAAUACUAAAUUCAACC against CSDE1 gave a seed-corrected z-score of 1.52.

Consider UUUUGAUGCUGUCUACAGG against METTL2B, for which the seed-corrected z-score is -1.55.

As to AAAUUUACCUAUGUUCUUC against PBX1, the seed-corrected z-score is 2.08.

Consider UGCCGUCUUACUCUUUGCG against C19orf53, for which the seed-corrected z-score is -0.415.

In the case of UUUUCUACAGCUCUCACUC against CREB3, the seed-corrected z-score was -2.05.

As for UCUUAGUUUCCAACGAUCC against SZT2, the seed-corrected z-score was -0.791.

On to UCAGUUUGAUUAUUUCUCU against RASSF4, for which the seed-corrected z-score came out at 0.41.

UUUCAAUCUUGUCUGAGGC against COX11: the seed-corrected z-score amounted to -0.764.

As for UGUAGUACGCUCUUGUUCU against GOLGA8EP, the seed-corrected z-score was -0.41.

UCACGUUUCACCAAGAUGC against EIF4A3 came in with a seed-corrected z-score of -2.2.

Sequence UUUAUCAUUAGGGCUAGGG against DHRS4L1 gave a seed-corrected z-score of 0.864.

UUUGGGCAGAUAGAAGGAG against ADAMTS15: the seed-corrected z-score is 0.203.

UUGGUAGAUAUGAUCUUCG against TCEA3 yielded a seed-corrected z-score of 0.375.

With UCCAGUAAAAGGCUGAGCG against LGI1, the seed-corrected z-score was -3.39.

In turn, UUUCGGUACUCGGUUAACC against EIF3FP3 displayed a seed-corrected z-score of 0.962.

UGUUAGGUAAGGCUAGGUC against UTS2B: the seed-corrected z-score was 0.63.

UUAGAAGCCCGCGUGAUGU against HS6ST3: the seed-corrected z-score was 0.236.

With UCUGGUUUUUGUACCCGCC against LOC403323, the seed-corrected z-score is -0.673.

In the case of UAAAUUUGCCCUGCUCUUG against OR2B11, the seed-corrected z-score is 0.408.

Take UUAAGACAUAUCCUGGUGC against YY1AP1: the seed-corrected z-score was -2.26.

Sequence UGUUAAACUGCUAAGGAUG against RPRD2 yielded a seed-corrected z-score of -0.294.

UCUUCAUUAGCUUCUUCAC against PLCXD2: the seed-corrected z-score is 0.44.

In turn, UUUGGUAUCUCCGACCACC against UCP2 came in with a seed-corrected z-score of 0.898.

Turning to AAACUCAUCACUCCAGUAC against PARP12, the seed-corrected z-score stood at 0.00618.

Turning to UCAUGUAUUGCUGGGUGGG against LETMD1, the seed-corrected z-score is -2.04.

AAGUUUAUAUACACUUUUG against NDUFS6 gave a seed-corrected z-score of 0.771.

In turn, UCUGUAGUCAGUUUGGUUG against LDB1 yielded a seed-corrected z-score of -0.7.

As to UUGGAGAUCAAUCCAGCCU against CBFB, the seed-corrected z-score was 0.537.

Sequence UAUAGGAGCUCUAGGAUCU against CSTF2T gave a seed-corrected z-score of -0.439.

For the sequence UUCCUUCUCAGGAUAGUGG against IYD, the seed-corrected z-score was determined as 0.306.

In turn, UUUAGUUCCUGAUCGAAAG against ZNF800 showed a seed-corrected z-score of 1.28.

Turning to UGUUCAUCAAGAGGUUUCC against NUP188, the seed-corrected z-score was 0.194.

On to UAUCGUAAAAUCACAUGAG against AMFR, for which the seed-corrected z-score was 0.503.

Turning to UGAGUGAAGUGCGAUAUCC against ELL, the seed-corrected z-score is 0.176.

Take AGGAGACUCAGCUUGAUCC against SPATA45: the seed-corrected z-score is -2.01.

UAUGCGCAGAUGUUACUCG against PAICS gave a seed-corrected z-score of 0.0926.

The sequence AUCCGAACCAGGUAGACAC against PRTG gave a seed-corrected z-score of 0.374.

The sequence AUGGCUUCAACAAGCAUCU against HGH1 yielded a seed-corrected z-score of -0.109.

In the case of UAAGCGAAUAGGAUGCGCU against YWHAEP5, the seed-corrected z-score is -1.53.

For the sequence UCUCUUGCUUGGAGGAAGC against ZNF174, the seed-corrected z-score is 0.443.

UAUGCGUUUUGGAGAUUCC against PARP8 came in with a seed-corrected z-score of -0.784.

Consider UACCGUGACAAAAUAAGUG against LOC728175, for which the seed-corrected z-score is 0.818.

UAAGUUUUGAGGAUAGGUG against ZNF117 yielded a seed-corrected z-score of 0.415.

Regarding AAUGAUCACACCUAAGCCC against USH2A, the seed-corrected z-score was -3.89.

Consider UCUGCUUUGUCUCUCAGCC against FAM92A1, for which the seed-corrected z-score was -2.84.

UGGUAUUCAAAAUAGUCGC against TLK1 registered a seed-corrected z-score of -0.673.

Sequence ACAGAUCAAAGAACUGUCC against LGALS4 returned a seed-corrected z-score of 0.144.

In the case of UGUCCUACCACAGUCUUCA against LINC00703, the seed-corrected z-score was -0.2.
